The list is not random: actives were taken first. Their share in the collection is about 14%.
FBPA Giardia inh – inhibitors of Giardia lamblia fructose-1,6-bisphosphate aldolase; A8B2U2; purified Giardia FBPA; Potency, µM (top dose mostly 59.6 µM), without a hit: at the highest dose activity, negative = inhibition, hits mostly inhibitors; hit rate 0.71% among 290,000; also: potency is read from the fitted curve at half-maximal effect; % is scaled to controls: 0 for no effect and ±100 for the full control effect; nearly all actives have a fitted effect of over 55% in size
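40 nM FBPA preincubated 10 min at RT with compound (up to 57.5 uM final), then substrate plus GAPDH/TPI/NAD/arsenate coupling and diaphorase/resazurin added. Fluorescence read after 20 min at RT, 525/598 nm.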
Shiga inhibitor – inhibitors of Shiga toxin in Vero cells | inhibition, % at 38.7 µM | AID 2315 | hit rate 9.2% among 290,000 | Vero cells, Shiga toxin protein synthesis inhibition reporter; in the data active = inhibition mostly above about 28%, no sharp cut-off; inactive = mostly below about 43%; also: 0% is about no effect
NS1 inh – blocks influenza NS1 protein function. Potency, µM (doses to about 46.1 µM), for inactives: top-dose activity, positive = more growth. hit rate 0.4% among 270,000; calls by dose curve; also: potency is read from the fitted curve at half-maximal effect; actives are rising curves; nearly all actives have a fitted effect of over 50% in size
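S. cerevisiae expressing influenza A NS1, grown in glucose, washed, then diluted 1:100 into pH 6.0 -URA galactose medium with 23 nl compound. Growth recovery read as OD600; NS1-free strain serves as control.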
LmPK inhibitor – LmPK (Leishmania mexicana) enzyme inhibition. purified LmPK, Kinase-Glo ATP luminescence, 1 h. Potency, µM (highest dose often 57.5 µM), without a hit: at the top dose activity change, negative = inhibition, most hits filed as inhibitors. hit rate 0.37% among 290,000. AID 1721; also: potency is read from the fitted curve at half-maximal effect; % is scaled to controls: 0 for no effect and ±100 for the full control effect
Target sequence (Q27686 whole entry, looked up): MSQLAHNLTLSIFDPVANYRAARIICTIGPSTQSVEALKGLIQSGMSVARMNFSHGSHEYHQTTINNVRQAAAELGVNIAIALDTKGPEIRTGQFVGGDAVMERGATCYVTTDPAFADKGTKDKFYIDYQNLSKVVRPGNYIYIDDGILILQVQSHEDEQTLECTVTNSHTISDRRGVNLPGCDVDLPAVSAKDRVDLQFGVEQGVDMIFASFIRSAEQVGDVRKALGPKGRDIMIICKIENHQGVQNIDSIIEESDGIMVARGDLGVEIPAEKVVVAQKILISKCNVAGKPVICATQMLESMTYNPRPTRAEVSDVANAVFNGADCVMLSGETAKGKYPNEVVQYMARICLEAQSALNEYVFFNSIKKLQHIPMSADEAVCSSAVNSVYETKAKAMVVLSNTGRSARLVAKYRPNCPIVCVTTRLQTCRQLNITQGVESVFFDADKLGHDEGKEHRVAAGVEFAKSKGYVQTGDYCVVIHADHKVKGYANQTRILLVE
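Screened at intermediate enzyme activity to detect both inhibitors and activators: LmPK at 0.1 nM, with a 0.5 nM enzyme column as activation reference. PEP 0.5 mM, ADP 0.1 mM; ATP detected by luminescence after 1 h.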
Cycloheximide cs – counter-screen for Shiga toxin inhibitors: cycloheximide protein synthesis inhibition | cell reporter, cycloheximide protein synthesis inhibition counterscreen | max response, % | hit rate 12% among 300,000 | AID 2314; in the data active = max response mostly above about 13%, no sharp cut-off; inactive = mostly below about 14%; also: read at 38.3 µM for the half of the compounds with a filed dose; 0% is about no effect
The depositor's hits bear a star; [ ] = dose if it differs, or a comment. Unless noted, calls follow the shape of the dose curve; as a rule, active = well fitted curve in the direction sought with a large enough effect; inconclusive = small, poorly fitted or top-dose-only effect, or another doubt; inactive = no such curve, though single readings can be large; an effect the other way counts as inactive or inconclusive.

Results for O=C(O)CCNc1ccc(NCCC(=O)O)c2c1C(=O)c1ccccc1C2=O ?
FBPA Giardia inh: -15.0%; Shiga inhibitor: -18.2; NS1 inh: -1.1%; LmPK inhibitor: inconclusive; Cycloheximide cs: -5.4

Results for CC1CCN(C(=O)COC(=O)c2n[nH]c3ccccc23)CC1 ?
FBPA Giardia inh: -2.9%; Shiga inhibitor: 79.3*; NS1 inh: -9.8%; LmPK inhibitor: -6.7%; Cycloheximide cs: 41.0*

How did CCc1ccc(OCc2cccc(C(=O)N/N=C\c3cnn(C)c3C)c2)cc1 do in these assays?
FBPA Giardia inh: -17.1%; Shiga inhibitor: 53.0*; NS1 inh: 10.6%; LmPK inhibitor: -0.8%; Cycloheximide cs: 14.6

What do the screens show for `COc1ccc(/C=N/NC(=O)c2ccccc2O)cc1COc1ccccn1`?
FBPA Giardia inh: 10.2%; Shiga inhibitor: 40.7*; NS1 inh: -7.1%; LmPK inhibitor: -2.8%; Cycloheximide cs: 22.7*

What do the screens show for `CSCC[C@H](NC(=O)[C@H](CCC(N)=O)NC(=O)[C@H](CCCCN)NC(=O)[C@H](CCCNC(=N)N)NC(=O)[C@H](Cc1ccc(O)cc1)NC(=O)[C@H](CCCNC(=N)N)NC(=O)[C@H](CO)NC(=O)[C@H](Cc1ccc(O)cc1)NC(=O)[C@H](CO)NC(=O)[C@H](CC(=O)O)NC(=O)[C@@H](NC(=O)[C@@H](N)Cc1ccccc1)[C@@H](C)O)C(=O)N[C@@H](C)C(=O)N[C@H](C(=O)N[C@@H](CCCCN)C(=O)N[C@@H](CCCCN)C(=O)N[C@@H](Cc1ccc(O)cc1)C(=O)N[C@@H](CC(C)C)C(=O)N[C@@H](C)C(=O)N[C@@H](C)C(=O)N[C@H](C(=O)N[C@@H](CC(C)C)C(=O)NCC(=O)N[C@@H](CCCCN)C(=O)N[C@@H](CCCNC(=N)N)C(=O)N[C@@H](Cc1ccc(O)cc1)C(=O)N[C@@H](CCCCN)C(=O)N[C@@H](CCC(N)=O)C(=O)N[C@@H](CCCNC(=N)N)C(=O)N[C@H](C(=O)N[C@@H](CCCCN)C(=O)N[C@@H](CC(N)=O)C(=O)N[C@@H](CCCCN)C(N)=O)C(C)C)C(C)C)C(C)C`?
FBPA Giardia inh: 4.3%; Shiga inhibitor: -11.4; Cycloheximide cs: -8.7

What do the screens show for `O=C(NCCNC(=O)c1ccccn1)c1ccccc1`?
FBPA Giardia inh: 16.8%; Shiga inhibitor: 4.8; NS1 inh: -6.3%; LmPK inhibitor: 1.8%; Cycloheximide cs: -0.4

How did Fc1ccc(-n2nnc(-c3cccnc3Cl)n2)cc1 do in these assays?
FBPA Giardia inh: 8.2%; Shiga inhibitor: 88.8*; NS1 inh: -7.1%; LmPK inhibitor: -25.6%; Cycloheximide cs: 54.1*

Results for CCN1CCN(Cc2ccc(NC(=O)Nc3ccccc3Cl)cc2)CC1 ?
FBPA Giardia inh: 4.4%; Shiga inhibitor: 97.0*; NS1 inh: -7.9%; LmPK inhibitor: -3.7%; Cycloheximide cs: 46.7*

How did Cc1ccccc1/C=C/c1nc2ccccc2c(=O)[nH]1 do in these assays?
FBPA Giardia inh: 0.1%; Shiga inhibitor: 84.2*; NS1 inh: -1.1%; LmPK inhibitor: -15.6%; Cycloheximide cs: 44.7*

What do the screens show for `O=C(CCS(=O)(=O)c1ccccc1)N1CCN(c2ccccc2F)CC1`?
Shiga inhibitor: 109.5*; NS1 inh: -10.8%; LmPK inhibitor: -3.5%; Cycloheximide cs: 35.0*

How did CCOC(=O)/C(=N\Nc1ccccc1Cl)N1CCN(C)CC1 do in these assays?
FBPA Giardia inh: 3.4%; Shiga inhibitor: -2.2; NS1 inh: -3.7%; LmPK inhibitor: 2.9%; Cycloheximide cs: -2.7

What do the screens show for `C(=N\Nc1nc2ccccc2s1)/c1cccs1`?
FBPA Giardia inh: -0.2%; Shiga inhibitor: 103.1*; NS1 inh: -14.9%; LmPK inhibitor: -18.7%; Cycloheximide cs: 50.0*

How did Cc1nn(-c2ccc(Br)cc2)c(=O)c2ccccc12 do in these assays?
FBPA Giardia inh: -2.0%; Shiga inhibitor: 124.6*; NS1 inh: -3.3%; LmPK inhibitor: 0.8%; Cycloheximide cs: 69.7*

What do the screens show for `COC(=O)c1c(NC(=O)c2ccoc2C)sc2c1CCC2`?
FBPA Giardia inh: -3.8%; Shiga inhibitor: -4.5; NS1 inh: -1.6%; LmPK inhibitor: 11.6%; Cycloheximide cs: 0.4

How did Cc1ccc(NC(=O)C2CCC(CNC(=O)[C@@H]3Cc4ccccc4CN3)CC2)c(C)c1 (some centres undefined) do in these assays?
Shiga inhibitor: 2.4; NS1 inh: -4.5%; LmPK inhibitor: -1.0%; Cycloheximide cs: -1.6

How did COCC(C)n1c(SCC(=O)NNC(=O)c2ccccc2)nc2ccccc2c1=O (centres undefined) do in these assays?
FBPA Giardia inh: -3.4%; Shiga inhibitor: 2.5; NS1 inh: -3.2%; LmPK inhibitor: 4.7%; Cycloheximide cs: 7.4

How did Cc1ccc(CN2CCN(C(=O)c3ccco3)CC2)cc1 do in these assays?
FBPA Giardia inh: 0.6%; Shiga inhibitor: 10.9; NS1 inh: 5.6%; LmPK inhibitor: -1.9%; Cycloheximide cs: -2.9

Results for Cc1c(C(C)(C)O)[nH]c2ccc(C(F)(F)F)cc12 ?
FBPA Giardia inh: 2.6%; Shiga inhibitor: 16.8; NS1 inh: -101.1%; LmPK inhibitor: 5.1%; Cycloheximide cs: 8.6*

How did O=C(O)CCCC(=O)Nc1ccc(N2CCCC2)cc1 do in these assays?
FBPA Giardia inh: -15.3%; Shiga inhibitor: -6.9; NS1 inh: -3.7%; LmPK inhibitor: -8.5%; Cycloheximide cs: -1.2

What do the screens show for `Cc1nn(C)c(C)c1/C=C/C(=O)c1ccccc1`?
FBPA Giardia inh: -6.4%; Shiga inhibitor: 35.6*; NS1 inh: -49.3%; LmPK inhibitor: -10.1%; Cycloheximide cs: 26.8*

What do the screens show for `CC(C)CNC(=O)COC(=O)c1n[nH]c2ccccc12`?
FBPA Giardia inh: 3.2%; Shiga inhibitor: 21.6; NS1 inh: -5.6%; LmPK inhibitor: -1.5%; Cycloheximide cs: 9.5

How did COc1ccc(/C=N/OCC(=O)Nc2nc3ccccc3s2)cc1OC do in these assays?
FBPA Giardia inh: -5.1%; Shiga inhibitor: 13.2; NS1 inh: 2.0%; LmPK inhibitor: -3.0%; Cycloheximide cs: 20.1*

Results for S=C(NCCc1ccccc1)Nc1ccc(N2CCCCC2)cc1 ?
FBPA Giardia inh: 4.0%; Shiga inhibitor: 32.0; NS1 inh: -3.8%; LmPK inhibitor: -3.7%; Cycloheximide cs: 20.3*

What do the screens show for `COC(=O)C1=C(C(=O)OC)C(c2ccccc2O)c2sc(=O)[nH]c2S1` (centres undefined)?
FBPA Giardia inh: inconclusive; Shiga inhibitor: -5.0; NS1 inh: -31.9%; LmPK inhibitor: 1.6%; Cycloheximide cs: -3.7

What do the screens show for `O=Cc1ccc(-c2ccc(C(=O)O)cc2)o1`?
FBPA Giardia inh: 5.5%; Shiga inhibitor: 88.0*; NS1 inh: 3.7%; LmPK inhibitor: 5.2%; Cycloheximide cs: 34.7*

What do the screens show for `CC(=O)Nc1ccn(C2OC(C(COC(C)=O)NC(=O)C(C)NC(=O)OC(C)(C)C)C(OC(C)=O)C2OC(C)=O)c(=O)n1` (centres undefined)?
FBPA Giardia inh: 6.2%; Shiga inhibitor: 16.0; Cycloheximide cs: 1.7

How did CCc1ccc(NC(=O)c2ccccc2NC(=O)C2CCCO2)cc1 (centres undefined) do in these assays?
FBPA Giardia inh: -15.6%; Shiga inhibitor: 51.2; NS1 inh: -7.0%; LmPK inhibitor: 2.7%; Cycloheximide cs: 64.8*

How did CCOC(=O)c1c(C)[nH]c(C(=O)CC(=O)OC)c1C do in these assays?
FBPA Giardia inh: 4.2%; Shiga inhibitor: 41.3; NS1 inh: -1.0%; LmPK inhibitor: 3.8%; Cycloheximide cs: 10.0

What do the screens show for `COc1cc(NC(=O)CCc2nnc3ccc(N4CCCCC4)nn23)cc(OC)c1OC`?
Shiga inhibitor: 1.2; NS1 inh: 8.1%; LmPK inhibitor: 6.6%; Cycloheximide cs: -0.8

What do the screens show for `Cc1ccc(O)c(-c2cc(C(F)(F)C(F)F)nc(-c3ccccc3)n2)c1`?
FBPA Giardia inh: 1.9%; Shiga inhibitor: -9.1; NS1 inh: inconclusive; LmPK inhibitor: -2.5%; Cycloheximide cs: -2.2

How did CCn1c(C)csc1=NC(=O)c1ccccc1 do in these assays?
FBPA Giardia inh: -7.8%; Shiga inhibitor: 33.7*; NS1 inh: -83.4%; LmPK inhibitor: -0.2%; Cycloheximide cs: 28.8*

What do the screens show for `COc1cccc(CN(C)C(=O)c2ccccc2Sc2ccccc2C#N)c1OC`?
Shiga inhibitor: -8.8; NS1 inh: 5.6%; LmPK inhibitor: -14.4%; Cycloheximide cs: 1.7

What do the screens show for `Cc1ccc(NC(=O)c2snc3ccc(Cl)cc23)cc1C`?
FBPA Giardia inh: 2.5%; Shiga inhibitor: 32.2*; NS1 inh: 4.1%; LmPK inhibitor: -3.3%; Cycloheximide cs: 37.7*
